Results as given in PubChem BioAssay AID1159580 (chemical genetic matrix, 2015).
About 2,000 (36%) of roughly 5,500 compounds were called active. About 18% were inconclusive and are not listed. Cut-off read from the data, not from the text of the source: active = normalized growth mostly below about 0.91 (no sharp cut-off); inconclusive = no clear call, values can overlap the other calls; inactive = mostly above about 0.92. The list shows a part of the results.

Test: chemical genetic growth profiling, strain panel (AID 1159580);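 note: tested at 20 µM; growth read once vehicle control cultures reached saturation at 30 °C; 1 = growth at the plate median or of vehicle wells; lower values mean less growth of the strain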
Conditions: growth OD

Measured: normalized growth

CC1(C)C(=O)C=C[C@@]2(C)C1C[C@@H](O)[C@]1(C)C2CC[C@@]2(C)[C@H](c3ccoc3)OC(=O)[C@H]3O[C@]321 (stereo partly specified)
inactive: S. cerevisiae deletion strains, locus YJR066W, strain TOR1, stronger effect = lower value 0.938 | S. cerevisiae deletion strains, locus YKL009W, strain mrt4, stronger effect = lower value 0.95 | S. cerevisiae deletion strains, locus YKL068W, stronger effect = lower value 0.973 | S. cerevisiae deletion strains, locus YKL085W, strain MDH1 (second series), stronger effect = lower value 0.973 | S. cerevisiae deletion strains, locus YKL085W, strain MDH1, stronger effect = lower value 0.973 | S. cerevisiae deletion strains, locus YKL160W, strain elf1, stronger effect = lower value 1 | S. cerevisiae deletion strains, locus YKL190W, strain CNB1, stronger effect = lower value 0.983 | S. cerevisiae deletion strains, locus YKR001C, strain vps1, stronger effect = lower value 0.963 | S. cerevisiae deletion strains, locus YKR026C, strain gcn3, stronger effect = lower value 0.995 | S. cerevisiae deletion strains, locus YKR091W, strain srl3, stronger effect = lower value 0.989 | S. cerevisiae deletion strains, locus YLL001W, strain dnm1, stronger effect = lower value 1.01 | S. cerevisiae deletion strains, locus YLL026W, stronger effect = lower value 1 | S. cerevisiae deletion strains, locus YLL041C, strain sdh2, stronger effect = lower value 0.992 | S. cerevisiae deletion strains, locus YLR027C, strain aat2, stronger effect = lower value 1.02 | S. cerevisiae deletion strains, locus YLR039C, strain RIC1, stronger effect = lower value 0.972 | S. cerevisiae deletion strains, locus YLR058C, strain SHM2, stronger effect = lower value 0.959 | S. cerevisiae deletion strains, locus YLR102C, strain apc9, stronger effect = lower value 0.983 | S. cerevisiae deletion strains, locus YLR113W, strain HOG1, stronger effect = lower value 0.991 | S. cerevisiae deletion strains, locus YLR221C, strain rsa3, stronger effect = lower value 1 | S. cerevisiae deletion strains, locus YLR258W, strain gsy2, stronger effect = lower value 1.03 | S. cerevisiae deletion strains, locus YLR262C, strain YPT6 (second series), stronger effect = lower value 0.992 | S. cerevisiae deletion strains, locus YLR262C, strain YPT6, stronger effect = lower value 0.962 | S. cerevisiae deletion strains, locus YLR268W, strain sec22, stronger effect = lower value 0.952 | S. cerevisiae deletion strains, locus YLR320W, strain mms22, stronger effect = lower value 1.01 | S. cerevisiae deletion strains, locus YLR330W, strain CHS5, stronger effect = lower value 0.987 | S. cerevisiae deletion strains, locus YLR342W, strain FKS1 (second series), stronger effect = lower value 1.02 | S. cerevisiae deletion strains, locus YLR342W, strain FKS1, stronger effect = lower value 1.02 | S. cerevisiae deletion strains, locus YLR357W, strain rsc2, stronger effect = lower value 0.965 | S. cerevisiae deletion strains, locus YLR370C, strain arc18, stronger effect = lower value 0.996 | S. cerevisiae deletion strains, locus YLR371W, strain rom2, stronger effect = lower value 0.99 | S. cerevisiae deletion strains, locus YLR384C, strain iki3, stronger effect = lower value 1 | S. cerevisiae deletion strains, locus YLR418C, strain cdc73, stronger effect = lower value 0.933 | S. cerevisiae deletion strains, locus YML016C, strain PPZ1, stronger effect = lower value 0.98 | S. cerevisiae deletion strains, locus YML032C, strain rad52, stronger effect = lower value 0.971 | S. cerevisiae deletion strains, locus YML120C, strain ndi1, stronger effect = lower value 1 | S. cerevisiae deletion strains, locus YML124C, strain tub3, stronger effect = lower value 0.989 | S. cerevisiae deletion strains, locus YMR058W, strain fet3, stronger effect = lower value 0.996 | S. cerevisiae deletion strains, locus YMR078C, strain ctf18, stronger effect = lower value 0.982 | S. cerevisiae deletion strains, locus YMR125W, strain sto1, stronger effect = lower value 0.984 | S. cerevisiae deletion strains, locus YMR129W, stronger effect = lower value 1.01 | S. cerevisiae deletion strains, locus YMR205C, strain PFK2, stronger effect = lower value 0.999 | S. cerevisiae deletion strains, locus YMR223W, strain ubp8, stronger effect = lower value 0.997 | S. cerevisiae deletion strains, locus YMR231W, strain pep5, stronger effect = lower value 0.992 | S. cerevisiae deletion strains, locus YMR307W, strain GAS1, stronger effect = lower value 0.954 | S. cerevisiae deletion strains, locus YNL067W, strain RPL9B, stronger effect = lower value 1.01 | S. cerevisiae deletion strains, locus YNL071W, strain lat1, stronger effect = lower value 1 | S. cerevisiae deletion strains, locus YNL183C, strain NPR1, stronger effect = lower value 0.963 | S. cerevisiae deletion strains, locus YNL209W, strain ssb2, stronger effect = lower value 1 | S. cerevisiae deletion strains, locus YNL233W, strain BNI4, stronger effect = lower value 1.01 | S. cerevisiae deletion strains, locus YNL248C, strain rpa49, stronger effect = lower value 0.917 | S. cerevisiae deletion strains, locus YNL250W, strain rad50, stronger effect = lower value 1 | S. cerevisiae deletion strains, locus YNL271C, strain bni1, stronger effect = lower value 0.984 | S. cerevisiae deletion strains, locus YNL298W, strain CLA4, stronger effect = lower value 0.995 | S. cerevisiae deletion strains, locus YNL307C, strain MCK1, stronger effect = lower value 0.989 | S. cerevisiae deletion strains, locus YNL322C, strain KRE1 (second series), stronger effect = lower value 1.01 | S. cerevisiae deletion strains, locus YNR049C, strain mso1, stronger effect = lower value 0.993 | S. cerevisiae deletion strains, locus YNR052C, strain pop2, stronger effect = lower value 0.992 | S. cerevisiae deletion strains, locus YOL012C, strain htz1 0.797 | S. cerevisiae deletion strains, locus YOL147C, strain pex11, stronger effect = lower value 0.997 | S. cerevisiae deletion strains, locus YOR001W, strain rrp6, stronger effect = lower value 0.986 | S. cerevisiae deletion strains, locus YOR061W, strain CKA2, stronger effect = lower value 0.952 | S. cerevisiae deletion strains, locus YOR069W, strain VPS5, stronger effect = lower value 0.992 | S. cerevisiae deletion strains, locus YOR070C, strain gyp1, stronger effect = lower value 1.03 | S. cerevisiae deletion strains, locus YOR080W, strain dia2, stronger effect = lower value 1.01 | S. cerevisiae deletion strains, locus YOR083W, strain WHI5, stronger effect = lower value 1 | S. cerevisiae deletion strains, locus YOR106W, strain vam3, stronger effect = lower value 0.996 | S. cerevisiae deletion strains, locus YOR136W, strain idh2, stronger effect = lower value 0.975 | S. cerevisiae deletion strains, locus YOR144C, strain elg1, stronger effect = lower value 0.986 | S. cerevisiae deletion strains, locus YOR184W, strain ser1, stronger effect = lower value 0.896 | S. cerevisiae deletion strains, locus YOR231W, strain MKK1, stronger effect = lower value 0.954 | S. cerevisiae deletion strains, locus YOR265W, strain rbl2, stronger effect = lower value 1.01 | S. cerevisiae deletion strains, locus YOR270C, strain vph1, stronger effect = lower value 0.97 | S. cerevisiae deletion strains, locus YOR290C, strain snf2, stronger effect = lower value 1 | S. cerevisiae deletion strains, locus YOR316C, strain cot1, stronger effect = lower value 0.985 | S. cerevisiae deletion strains, locus YPL051W, strain arl3, stronger effect = lower value 1.02 | S. cerevisiae deletion strains, locus YPL078C, strain atp4, stronger effect = lower value 1 | S. cerevisiae deletion strains, locus YPL106C, strain sse1, stronger effect = lower value 1.03 | S. cerevisiae deletion strains, locus YPL240C, strain hsp82, stronger effect = lower value 1 | S. cerevisiae deletion strains, locus YPL241C, strain CIN2, stronger effect = lower value 0.98 | S. cerevisiae deletion strains, locus YPL256C, strain CLN2, stronger effect = lower value 0.945 | S. cerevisiae deletion strains, locus YPR119W, strain clb2, stronger effect = lower value 0.985 | S. cerevisiae deletion strains, locus YPR141C, strain kar3, stronger effect = lower value 0.985 | S. cerevisiae deletion strains, locus YPR163C, strain tif3, stronger effect = lower value 0.98 | S. cerevisiae deletion strains, locus YPR167C, strain met16, stronger effect = lower value 0.99 | S. cerevisiae deletion strains, strain wtn01, stronger effect = lower value 0.96 | S. cerevisiae strains, strain wild type, stronger effect = lower value 0.97
